Screens as filed in PubChem BioAssay.
Shown are actives, neighbours in structure and some others; about 0.9% of the full set was active somewhere.
Rv3671c protease = Rv3671c serine protease inhibitors, primary screen, biochemical, fluorescence polarization, M. tuberculosis H37Rv. actives 0.048% (n = 320,000). P9WHR9. inhibition, % at 5.96 µM; in the data active = inhibition above about 38%;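 also: extracellular domain of Rv3671c used as enzyme; 0% = enzyme with DMSO and 100% = no enzyme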
RecA splice inh = Mtb RecA intein splicing inhibitors, primary screen, biochemical, fluorescence, HTS. Protein RecA (Mycobacterium tuberculosis (strain ATCC 25618 / H37Rv)), P9WHJ3. cell-free RecA intein splicing. inhibition, % (concentration not given with the values). actives 0.75% (n = 290,000); in the data active = inhibition above about 30%;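 also: 0% = vehicle wells and 100% = reference inhibitor control wells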
Mtb BioA inh = M. tuberculosis BioA enzyme inhibitors, primary screen, biochemical, plate reader, single point, HTS. 7,8-diaminopelargonic acid synthase BioA (Mycobacterium tuberculosis). purified M. tuberculosis BioA enzyme. actives 0.096% (n = 360,000). inhibition, % at 9.99 µM; in the data active = inhibition above about 40%
UGM FP inh = M. tuberculosis UGM enzyme inhibitors, primary screen, biochemical, fluorescence polarization, single point. UDP-galactopyranose mutase (Mycobacterium tuberculosis (strain ATCC 25618 / H37Rv)), …. purified UGM, fluorescence polarization probe displacement. inhibition, % at 10 µM. actives 0.06% (n = 320,000); in the data active = inhibition above about 10%, passing the limit was not always enough
Target sequence (P9WIQ1 whole entry, looked up): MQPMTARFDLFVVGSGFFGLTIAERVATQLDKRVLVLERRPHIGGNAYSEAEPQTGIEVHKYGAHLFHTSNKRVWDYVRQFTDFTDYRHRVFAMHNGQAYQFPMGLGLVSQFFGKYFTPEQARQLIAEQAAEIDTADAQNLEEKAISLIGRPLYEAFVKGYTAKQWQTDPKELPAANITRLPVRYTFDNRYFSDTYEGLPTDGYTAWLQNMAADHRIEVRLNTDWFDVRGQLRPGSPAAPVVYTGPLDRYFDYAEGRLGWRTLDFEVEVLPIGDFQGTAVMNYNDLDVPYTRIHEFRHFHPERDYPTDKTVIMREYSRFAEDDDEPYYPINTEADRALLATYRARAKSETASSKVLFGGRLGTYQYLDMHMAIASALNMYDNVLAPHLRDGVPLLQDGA
FadD28 binding = inhibitors of FadD28 bisubstrate probe binding, primary screen, biochemical, fluorescence polarization, single point; Mycobacterium tuberculosis FadD28 fatty-acid-AMP ligase; inhibition, % at 12.5 µM; actives 0.22% (n = 360,000); AID 588549, 2011; in the data active = inhibition above about 8.5%, passing the limit was not always enough
TcdB inh = TcdB glycohydrolase inhibitors, primary screen, biochemical, single point, plate reader. Toxin B (Clostridioides difficile), P18177. TcdB glycohydrolase enzymatic assay. inhibition, % at 9.99 µM. AID 652162, 2013. actives 0.24% (n = 350,000); in the data active = inhibition above about 10%
An asterisk follows results filed as active; . = no result given.

SMILES	Rv3671c protease	RecA splice inh	Mtb BioA inh	UGM FP inh	FadD28 binding	TcdB inh
CC(C)NC(=O)Nc1ccc2c(c1)C(=O)N([C@H](C)CO)C[C@H](C)[C@@H](CN(C)Cc1ccc(C(=O)O)cc1)O2	.	.	-1	.	.	-1
Cc1cccc(S(=O)(=O)N[C@H]2CC[C@H](CCNC(=O)CCN3CCCCC3)O[C@@H]2CO)c1	.	.	-3	.	.	0
CC(=O)Oc1cc2c(cc1OC(C)=O)C(=O)CCCC2	.	.	-1	.	-4	-2
Cc1noc(C)c1NC(=O)N(C)C[C@H]1Oc2ccc(NC(=O)CCC(F)(F)F)cc2C(=O)N([C@H](C)CO)C[C@H]1C	.	.	1	.	.	1
CCc1ccc(C(=O)NNC(=S)Nc2ccc(S(N)(=O)=O)cc2)s1	-5	63*	.	2	1	1
C/C(CC(=O)Nc1ccc(Cl)cc1)=N\NC(=O)C(=O)N1CCCCC1	-2	78*	.	-1	-1	-2
CCCCC1=CC2=CC(=O)C(C)(OC(=O)c3cnc4ccccc4n3)C(=O)C2=CO1 (stereo not given)	7	34*	.	2	.	.
Cc1ccc(Cn2ncc(Cl)c(Cl)c2=O)cc1	4	38*	0	0	-1	-1
COc1ccc(N2C(=O)NC(=O)/C(=C\c3ccccc3[N+](=O)[O-])C2=O)cc1	-10	0	0	-2	-4	0
Cn1c(=O)[nH]c(=O)c2c1nc(N1CCCCC1)n2CCSc1nc2ccccc2o1	-4	-10	-2	-2	0	-1
COc1ccc(NC(=O)C(Cl)=C(Cl)Cl)cn1	.	6	.	.	-1	1
Cc1ccc(S(=O)(=O)N(C)C[C@@H]2Oc3c(NC(=O)c4cc(C)nn4C)cccc3C(=O)N([C@@H](C)CO)C[C@@H]2C)cc1	.	.	-2	.	.	0
CCN(CC)C(=O)CSc1n[nH]c(=O)n1CCc1ccccc1	7	-2	0	-2	-4	0
O=C(COC(=O)c1cccc(NS(=O)(=O)c2ccc(F)c(F)c2)c1)NC(=O)NC1CCCCC1	-62	4	2	-2	32*	.
O=C(O)c1cc(NN=C2c3ccccc3-c3ccccc32)ccc1Cl	-3	7	4	1	15*	0
O=C(C[C@H]1CC[C@H]2[C@@H](COC[C@H](O)CN2Cc2cc(F)ccc2F)O1)N[C@@H]1CCN(Cc2ccccc2)C1	.	.	-2	.	.	-1
Cc1ccc(C(=O)n2cnc3ccccc32)cc1C	5	36*	-2	1	0	4
O=C1c2ccccc2C(=O)c2cc(S(=O)(=O)Nc3ccccc3)ccc21	13	32*	-2	-1	1	.
Cn1c(=O)c2c(nc(N3CCOCC3)n2CCSc2ncccn2)n(C)c1=O	5	1	-4	2	1	17*
O=C(CN1C(=O)/C(=C\c2ccco2)SC1=S)Nc1ccc(O)cc1C(=O)O	6	14	2	-2	36*	0
C=CCOc1ccc(C2NC(=S)NC3=C2CCc2ccccc23)cc1 (stereo not given)	0	2	0	-1	-2	1
O=C(c1ccncc1)N1CCCCN2[C@@H](CO)[C@H](c3ccc(-c4ccccc4)cc3)[C@@H]2C1	.	.	-4	.	.	1
CCN(CC)CCNC(=O)CSc1c2c(nc3cc(Cl)ccc13)CCCC2	-10	35*	.	2	-10	1
CC(=O)N1[C@@H]2Cn3c(cccc3=O)[C@H]1[C@@H](C(=O)N[C@@H](C)c1ccccc1)[C@@H]2CO	.	.	.	.	.	-4
COc1cc2nc(Nc3ccc(C)c(C)c3)nc(N)c2cc1OC	22	5	.	-1	-5	3
COc1ccccc1CNC(=O)CN(c1ccc(C)cc1)S(=O)(=O)c1c(C)n[nH]c1C	1	1	3	-4	-2	31*
O=C(Nc1ccc2c(c1)OCCO2)C1CCCN1S(=O)(=O)c1ccc(Cl)cc1 (stereo not given)	-4	8	0	-3	-1	.
Nc1ccc(N(CCO)CCO)cc1	-73	63*	.	3	1	-9
